Assay outcomes as filed in PubChem.
In the library only some 4.3% were active in any assay of this set; here they are far more common.
DRD3 antagonist – blocks the human D3 dopamine receptor; P35462; D3R cells, DiscoveRx beta-arrestin luminescence, antagonist mode; hits give low values; max response, negative = inhibition, %; 360,000 compounds, 2.5% hits; in the data active = max response below about -50%; inconclusive = no clear call, values can overlap the other calls; also: % is scaled to controls: 0 for no effect and ±100 for the full control effect
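Cells plated overnight at 1500 cells/well, then exposed to library compounds with dopamine controls for 90 minutes at 37 degrees C. DiscoveRx reagent added for 30–60 minutes at room temperature; luminescence read, quantitative HTS format.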
GLP1R inv ag – GLP-1 receptor (human) inverse agonism. P43220. HEK293 GLP-1R CRE-luciferase, luminescence, 24 h; GLP-1R form is constitutively active. Potency, µM (doses to about 38.3 µM), for the others: at the top dose activity change, negative = inhibition, hits mostly inhibitors. 410,000 compounds, 1.6% hits; also: potency is read from the fitted curve at half-maximal effect; % is scaled to controls: 0 for no effect and ±100 for the full control effect; nearly all actives have a fitted effect of over 55% in size
Target sequence (P43220 whole entry, looked up): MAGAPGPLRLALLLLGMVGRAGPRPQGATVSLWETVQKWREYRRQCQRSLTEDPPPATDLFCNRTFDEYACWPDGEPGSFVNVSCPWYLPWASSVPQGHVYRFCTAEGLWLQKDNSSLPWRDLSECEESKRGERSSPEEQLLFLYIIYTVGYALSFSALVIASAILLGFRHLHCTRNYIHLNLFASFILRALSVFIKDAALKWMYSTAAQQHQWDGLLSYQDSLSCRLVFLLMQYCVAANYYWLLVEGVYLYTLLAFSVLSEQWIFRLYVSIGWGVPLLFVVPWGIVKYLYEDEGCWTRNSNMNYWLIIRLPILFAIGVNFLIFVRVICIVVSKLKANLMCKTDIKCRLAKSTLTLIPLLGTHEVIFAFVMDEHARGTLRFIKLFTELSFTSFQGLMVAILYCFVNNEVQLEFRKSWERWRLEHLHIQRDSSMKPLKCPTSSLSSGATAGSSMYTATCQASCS
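HEK293 cells stably co-expressing a cAMP-responsive luciferase reporter and constitutively active GLP-1R were seeded, incubated 12 h, then exposed to compounds for 24 h at 37 C. Luminescence was read 12 min after detection reagent; inverse agonists lower signal.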
GLP1R ag – activates the human GLP-1 receptor; HEK293 GLP-1R CRE-luciferase, luminescence, 4-6 h; cells express a hypersensitive GLP-1R form; Potency, µM (titrated, usually from 45.6 µM), for inactives: top-dose activation, most hits filed as activators; 380,000 compounds, 0.007% hits; AID 624172; also: potency is read from the fitted curve at half-maximal effect; % of control where 0% means no effect
D3 ag – activates the human D3 dopamine receptor. 410,000 compounds, 0.58% hits. D3R DiscoveRx beta-arrestin cells, luminescence, 90 min. max activation, %. AID 652048; in the data active = max activation above about 30%; also: 0% is about no effect
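Agonist-mode cell screen: cells plated at 1500/well and incubated overnight at 37 °C, then exposed to library compounds for 90 min at 37 °C. Detection reagent was added for 30–60 min at room temperature, and luminescence was read.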
* marks the source's active call; other numbers are inactive results; ! = not confirmed by another sample. Unless noted, calls follow the shape of the dose curve; as a rule, active = well fitted curve in the direction sought with a large enough effect; inconclusive = small, poorly fitted or top-dose-only effect, or another doubt; inactive = no such curve, though single readings can be large; an effect the other way counts as inactive or inconclusive.

`CCCOc1ccc(-c2nnc(-c3ccncc3)o2)cc1` gave DRD3 antagonist -71*, GLP1R inv ag 0%, GLP1R ag -8% and D3 ag -4.
Screening O=[N+]([O-])c1cc(Cl)c2cccnc2c1O returned DRD3 antagonist 1, GLP1R inv ag 26%, GLP1R ag 0% and D3 ag 13.
CN(C)S(=O)(=O)c1ccc(N=Cc2c(C(F)(F)F)[nH][nH]c2=O)cc1 was read as DRD3 antagonist -13, GLP1R inv ag 1%, GLP1R ag -1% and D3 ag 0.
Screening Cc1cc(NC(=O)CSc2nc(-c3ccc(Cl)cc3)cs2)no1 returned DRD3 antagonist 4, GLP1R inv ag 14%, GLP1R ag -1% and D3 ag 0.
Screening Clc1ccc(SCc2cc(N3CCOCC3)nc(-c3ccccn3)n2)cc1 returned DRD3 antagonist -53*, GLP1R inv ag inconclusive, GLP1R ag 11% and D3 ag -23.
Screening CCOC(=O)c1c(C)[nH]c(C)c1S(=O)(=O)N(C)CC(=O)N1CCN(c2cccc(C)c2C)CC1 returned GLP1R inv ag inconclusive and D3 ag 3.
For CN1C2CCC1CC(N(CCc1ccccc1)C(=O)c1ccc(Cl)cc1)C2 (configuration not stated) the results were DRD3 antagonist 4, GLP1R inv ag 10µM*, GLP1R ag -4% and D3 ag -6.
Screening Cc1ccc(NC(=S)N(CCCN2CCC(C)CC2)Cc2ccco2)cc1C returned DRD3 antagonist -52*, GLP1R inv ag inconclusive, GLP1R ag 6% and D3 ag -34.
For CCN(CC)c1ccc(NC(=O)Cn2nnc(-c3cccc(OC)c3OC)n2)c(C)c1 the results were DRD3 antagonist 16, GLP1R inv ag 0%, GLP1R ag 0% and D3 ag 31*.
For CCOCCc1nnc(NC(=O)C(=O)c2cc(C)n(-c3cccc(Cl)c3)c2C)s1 the results were GLP1R inv ag 10% and D3 ag 5.
Screening O/N=C/c1cn(-c2ccccc2)nc1-c1ccccc1 returned DRD3 antagonist 55, GLP1R inv ag inconclusive, GLP1R ag 31% and D3 ag 45*.
CC(C)(C)n1nnnc1C(c1ccncc1)N1CCN(C2CCCCC2)CC1 (configuration not stated) was read as DRD3 antagonist 14, GLP1R inv ag 5%, GLP1R ag -6% and D3 ag -4.
Screening Cc1ccc2nc(-c3ccc(C#N)cc3)c(Cc3cccc(Cl)c3)n2c1 returned DRD3 antagonist -53*, GLP1R inv ag -29%, GLP1R ag -4% and D3 ag -14.
Screening Cc1ccc(-c2cc3nc(-c4ccccc4)cc(N4CCC5(CC4)OCCO5)n3n2)cc1 returned DRD3 antagonist -25, GLP1R inv ag inconclusive, GLP1R ag -35% and D3 ag 1.
Screening O=C(N[C@H]1C/C=C\C[C@H](CC(=O)N(CCO)Cc2ccccc2)C(=O)N[C@H](Cc2c[nH]c3ccccc23)COC1=O)OCC1c2ccccc2-c2ccccc21 returned DRD3 antagonist 35, GLP1R inv ag inconclusive, GLP1R ag 6% and D3 ag 4.
For Cc1ncc(C)c2c([N+](=O)[O-])cccc12 the results were DRD3 antagonist -22, GLP1R inv ag 37%, GLP1R ag -4% and D3 ag -3.
For CC(C)CN=C(NS(=O)(=O)c1ccccc1)C(Cl)(Cl)Cl the results were DRD3 antagonist inconclusive, GLP1R inv ag 7.9µM*, GLP1R ag -24% and D3 ag -8.
`CC(=O)N1CC(C)Oc2ccc(S(=O)(=O)NC(CC(=O)O)c3ccccc3)cc21` (configuration not stated) gave DRD3 antagonist 3, GLP1R inv ag 3%, GLP1R ag -4% and D3 ag 1.
For CCOC(=O)N1CCN(C(=O)c2ccc3c(=O)n(-c4ccc(OC)cc4)c(=S)[nH]c3c2)CC1 the results were DRD3 antagonist -2, GLP1R inv ag -3%, GLP1R ag 4% and D3 ag -2.
Screening CN1CCN(C(=O)c2ccc(COc3ccc(Cl)cc3Cl)cc2)CC1 returned DRD3 antagonist -89*, GLP1R inv ag -27%, GLP1R ag 27% and D3 ag -22.
Screening O=C(NC1CCN(Cc2ccccc2)CC1)c1cccc(Br)c1 returned DRD3 antagonist -85*, GLP1R inv ag inconclusive, GLP1R ag 5% and D3 ag -44.
Screening COc1ccc(C2=Nc3ccccc3NC(=O)C2N(C(=O)c2ccnc3ccccc23)c2ccccc2)cc1 (configuration not stated) returned DRD3 antagonist 8, GLP1R inv ag inconclusive, GLP1R ag -2% and D3 ag 1.
Screening COc1cc(CN2CCCC(C(=O)c3ccccc3SC)C2)cc(OC)c1 (configuration not stated) returned DRD3 antagonist -14, GLP1R inv ag inconclusive, GLP1R ag 9% and D3 ag -9.
For CC(C)(C)c1ccc(C2CC2C(=O)N/N=C\c2ccc[nH]2)cc1 (configuration not stated) the results were DRD3 antagonist 20, GLP1R inv ag 1.1µM*, GLP1R ag 11% and D3 ag 14.
Cc1cccc(C)c1NC(=S)N(CCN1CCCCCC1)Cc1ccco1 was read as DRD3 antagonist inconclusive, GLP1R inv ag 10µM*, GLP1R ag 0% and D3 ag -21.
Nc1ccn(CC(=O)NCCCc2ccccc2)c(=O)n1 was read as DRD3 antagonist -20, GLP1R inv ag 4%, GLP1R ag -3% and D3 ag -8.
`CN1[C@@H]2CC[C@H]1CC(NC(=O)n1c(=O)[nH]c3ccccc31)C2` (some centres not stated) gave D3 ag -11.
Screening O=[N+]([O-])c1ccc(N/N=C/c2c[nH]c3ccccc23)c(S(=O)(=O)Nc2ccc(Cl)cc2)c1 returned DRD3 antagonist inconclusive, GLP1R inv ag inconclusive, GLP1R ag -7% and D3 ag -15.
`CSc1ccccc1OC1CCN(Cc2ccccc2)CC1` gave DRD3 antagonist -92*, GLP1R inv ag inconclusive, GLP1R ag -1% and D3 ag -33.
For Cc1cc(N2CCN(C)CC2)nc2ccc(NC(=S)N3CCN(c4ccc(F)cc4)CC3)cc12 the results were DRD3 antagonist -18, GLP1R inv ag inconclusive, GLP1R ag 0% and D3 ag -9.
COc1cc2[nH]c(C(=O)NCc3ccccc3)cc2c(OC)c1OC was read as DRD3 antagonist -105*, GLP1R inv ag 7%, GLP1R ag 4% and D3 ag -10.
For Cc1ccc(Cn2c(=O)c3c(nc4n3CCN4c3cc(C)cc(C)c3)n(C)c2=O)cc1 the results were GLP1R inv ag 9% and D3 ag 6.
For C=CCOc1cccc(C2/C(=C(/O)c3ccccc3)C(=O)C(=O)N2CCN2CCOCC2)c1 (configuration not stated) the results were DRD3 antagonist -10, GLP1R inv ag 10%, GLP1R ag -1% and D3 ag -4.
C#CCOCCOCCOCCNc1nc(N2CCN(C(=O)CCCCCCCCCCNC(=O)[C@H](CCCCN)n3cc(C[C@@H](C)CC)nn3)CC2)nc(N2CCN(C(=O)CCCCCCCCCCNC(=O)[C@@H]([C@H](C)O)n3cc(C)nn3)CC2)n1 was read as DRD3 antagonist -59*, GLP1R inv ag inconclusive, GLP1R ag -14% and D3 ag -12.
Screening Cc1c(CCC(=O)NCCc2ccccc2)c(=O)oc2c(C)c(O)ccc12 returned GLP1R inv ag -3% and D3 ag -13.
Screening CCOc1ccccc1NC(=O)CSc1ccc2nnc(CCNS(=O)(=O)c3ccccc3)n2n1 returned GLP1R inv ag 30% and D3 ag -3.
